# Laboratory results published in publication PMC5700166.
# Biological target: GST-Hu-p50 (Homo sapiens, UniProt P19838 7-356)
# Test: protein-binding microarray (PBM); PBM: ~300 nM protein, 6 mM HEPES pH 7.8, 80 mM KCl, 0.5 mM EDTA, 0.5 mM EGTA, 6% glycerol, 35 ng/ul poly-dIdC, 1% milk, 1 h, room temperature; Ap Aiptasia and Nv Nematostella (sea anemones) / Co Capsaspora / Aq Amphimedon (sponge) / Dm Drosophila / Hu human; RHD is the Rel homology domain; high values mean tight binding
# Conditions: dsDNA, one strand shown
# Chain of GST-Hu-p50 (P19838 7-356): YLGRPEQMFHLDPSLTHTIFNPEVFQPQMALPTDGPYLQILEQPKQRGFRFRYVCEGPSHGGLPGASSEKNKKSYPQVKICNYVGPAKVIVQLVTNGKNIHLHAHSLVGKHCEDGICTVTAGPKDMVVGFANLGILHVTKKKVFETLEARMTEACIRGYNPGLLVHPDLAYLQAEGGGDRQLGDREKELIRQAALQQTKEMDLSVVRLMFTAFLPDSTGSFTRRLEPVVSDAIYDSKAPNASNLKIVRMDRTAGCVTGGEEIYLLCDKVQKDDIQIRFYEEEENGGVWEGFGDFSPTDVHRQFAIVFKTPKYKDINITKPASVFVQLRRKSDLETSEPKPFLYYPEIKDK
row,Sequence,binding signal
1,CCGATTAACATCAGGCATGCCCCTGATGTTAATCGGGTCTTGATTCGCTTGACGCTGCTG,1.89 z-score
2,CCGATTAACATCACGGCAACCCCTGATGTTAATCGGGTCTTGATTCGCTTGACGCTGCTG,1.19 z-score
3,CCGATTAACATCAGGGGAATGGATGATGTTAATCGGGTCTTGATTCGCTTGACGCTGCTG,4.59 z-score
4,CCGATTAACATCAATAAAGTCCCTGATGTTAATCGGGTCTTGATTCGCTTGACGCTGCTG,5.23 z-score
5,CCGATTAACATCATGTCTATCGGTGATGTTAATCGGGTCTTGATTCGCTTGACGCTGCTG,1.14 z-score
6,CCGATTAACATCAACCCCGTTTCTGATGTTAATCGGGTCTTGATTCGCTTGACGCTGCTG,1.79 z-score
7,CCGATTAACATCACGGAAATTTCTGATGTTAATCGGGTCTTGATTCGCTTGACGCTGCTG,1.83 z-score
8,CCGATTAACATCAAGGAAAGCCCTGATGTTAATCGGGTCTTGATTCGCTTGACGCTGCTG,1.13 z-score
9,CCGATTAACATCAATCAGCGGGGTGATGTTAATCGGGTCTTGATTCGCTTGACGCTGCTG,1.52 z-score
10,CCGATTAACATCAGGGGCCGTAATGATGTTAATCGGGTCTTGATTCGCTTGACGCTGCTG,1.41 z-score
11,CCGATTAACATCAGGGGATAATATGATGTTAATCGGGTCTTGATTCGCTTGACGCTGCTG,4.49 z-score
12,CCGATTAACATCAGGACTATCCCTGATGTTAATCGGGTCTTGATTCGCTTGACGCTGCTG,1.81 z-score
13,CCGATTAACATCAGAAAATTTCCTGATGTTAATCGGGTCTTGATTCGCTTGACGCTGCTG,1.69 z-score
14,CCGATTAACATCAGGGAGACCCCTGATGTTAATCGGGTCTTGATTCGCTTGACGCTGCTG,3.48 z-score
15,CCGATTAACATCAACGTTTCCCCTGATGTTAATCGGGTCTTGATTCGCTTGACGCTGCTG,5.04 z-score
16,CCGATTAACATCAAATATTTCCCTGATGTTAATCGGGTCTTGATTCGCTTGACGCTGCTG,4.62 z-score
17,CCGATTAACATCACATCTTCCCCTGATGTTAATCGGGTCTTGATTCGCTTGACGCTGCTG,4.51 z-score
18,CCGATTAACATCAGGAAAAGTCCTGATGTTAATCGGGTCTTGATTCGCTTGACGCTGCTG,1.57 z-score
19,CCGATTAACATCAGGGGATACCCTGATGTTAATCGGGTCTTGATTCGCTTGACGCTGCTG,5.1 z-score
20,CCGATTAACATCACTTTTTTCCCTGATGTTAATCGGGTCTTGATTCGCTTGACGCTGCTG,3.53 z-score

row,Sequence,binding signal
1,CCGATTAACATCACGGAATTTTCTGATGTTAATCGGGTCTTGATTCGCTTGACGCTGCTG,1.13 z-score
2,CCGATTAACATCAACCTTTCCCCTGATGTTAATCGGGTCTTGATTCGCTTGACGCTGCTG,4.06 z-score
3,CCGATTAACATCAGGGGAACCTATGATGTTAATCGGGTCTTGATTCGCTTGACGCTGCTG,4.74 z-score
4,CCGATTAACATCACGTATTCCCCTGATGTTAATCGGGTCTTGATTCGCTTGACGCTGCTG,5.15 z-score
5,CCGATTAACATCAAGAAATTCCTTGATGTTAATCGGGTCTTGATTCGCTTGACGCTGCTG,1.18 z-score
6,CCGATTAACATCAGGAATCACCCTGATGTTAATCGGGTCTTGATTCGCTTGACGCTGCTG,3.31 z-score
7,CCGATTAACATCACGATTTTCCCTGATGTTAATCGGGTCTTGATTCGCTTGACGCTGCTG,3.78 z-score
8,CCGATTAACATCAGGGGAAGAAATGATGTTAATCGGGTCTTGATTCGCTTGACGCTGCTG,5.16 z-score
9,CCGATTAACATCAGGGAACGCCCTGATGTTAATCGGGTCTTGATTCGCTTGACGCTGCTG,2.04 z-score
10,CCGATTAACATCAGGAACACCCCTGATGTTAATCGGGTCTTGATTCGCTTGACGCTGCTG,2.26 z-score
11,CCGATTAACATCACCATTATAGGTGATGTTAATCGGGTCTTGATTCGCTTGACGCTGCTG,1.68 z-score
12,CCGATTAACATCAATGGGATTCCTGATGTTAATCGGGTCTTGATTCGCTTGACGCTGCTG,1.23 z-score
13,CCGATTAACATCACTATTTTCCCTGATGTTAATCGGGTCTTGATTCGCTTGACGCTGCTG,3.18 z-score
14,CCGATTAACATCAACGGGTCCCTTGATGTTAATCGGGTCTTGATTCGCTTGACGCTGCTG,1.31 z-score
15,CCGATTAACATCAATAAATTTCCTGATGTTAATCGGGTCTTGATTCGCTTGACGCTGCTG,1.15 z-score
16,CCGATTAACATCAAGAGTTCCCCTGATGTTAATCGGGTCTTGATTCGCTTGACGCTGCTG,5.23 z-score
17,CCGATTAACATCACCTTTAGGAGTGATGTTAATCGGGTCTTGATTCGCTTGACGCTGCTG,1.11 z-score
18,CCGATTAACATCAGGAATCCCACTGATGTTAATCGGGTCTTGATTCGCTTGACGCTGCTG,1.55 z-score
19,CCGATTAACATCACGTTTTTCCCTGATGTTAATCGGGTCTTGATTCGCTTGACGCTGCTG,3.49 z-score
